Data taken from the supplement of paper PMC11001985.
Values without a mark were called inactive.

Compound: C#CCNC(=O)CCSSCCC(=O)NCCc1ccc(C=O)c(C=O)c1
Test: lysine labeling ratio R10:1 (500 µM / 50 µM probe), SILAC-ABPP in living cells; higher = lower intrinsic lysine reactivity toward the probe, active = 2 or less
Details: HeLa; probe concentrations 500 vs 50 µM
Summary of the method: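 In PBS at room temperature, living HeLa cells grown with SILAC light or heavy labels were treated with 50 µM or 500 µM of an alkyne-tagged, disulfide-linked lysine probe, with label swaps in both directions. Analysis was by LC-MS/MS on a TIMS-TOF Pro after click to biotin-azide, neutravidin capture and DTT release. For each lysine, R is the median across forward and reverse replicates of the filtered median high-probe/low-probe MS1 peptide ratio, capped at 20.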

Chain of UniProt P27816 (P27816 whole entry): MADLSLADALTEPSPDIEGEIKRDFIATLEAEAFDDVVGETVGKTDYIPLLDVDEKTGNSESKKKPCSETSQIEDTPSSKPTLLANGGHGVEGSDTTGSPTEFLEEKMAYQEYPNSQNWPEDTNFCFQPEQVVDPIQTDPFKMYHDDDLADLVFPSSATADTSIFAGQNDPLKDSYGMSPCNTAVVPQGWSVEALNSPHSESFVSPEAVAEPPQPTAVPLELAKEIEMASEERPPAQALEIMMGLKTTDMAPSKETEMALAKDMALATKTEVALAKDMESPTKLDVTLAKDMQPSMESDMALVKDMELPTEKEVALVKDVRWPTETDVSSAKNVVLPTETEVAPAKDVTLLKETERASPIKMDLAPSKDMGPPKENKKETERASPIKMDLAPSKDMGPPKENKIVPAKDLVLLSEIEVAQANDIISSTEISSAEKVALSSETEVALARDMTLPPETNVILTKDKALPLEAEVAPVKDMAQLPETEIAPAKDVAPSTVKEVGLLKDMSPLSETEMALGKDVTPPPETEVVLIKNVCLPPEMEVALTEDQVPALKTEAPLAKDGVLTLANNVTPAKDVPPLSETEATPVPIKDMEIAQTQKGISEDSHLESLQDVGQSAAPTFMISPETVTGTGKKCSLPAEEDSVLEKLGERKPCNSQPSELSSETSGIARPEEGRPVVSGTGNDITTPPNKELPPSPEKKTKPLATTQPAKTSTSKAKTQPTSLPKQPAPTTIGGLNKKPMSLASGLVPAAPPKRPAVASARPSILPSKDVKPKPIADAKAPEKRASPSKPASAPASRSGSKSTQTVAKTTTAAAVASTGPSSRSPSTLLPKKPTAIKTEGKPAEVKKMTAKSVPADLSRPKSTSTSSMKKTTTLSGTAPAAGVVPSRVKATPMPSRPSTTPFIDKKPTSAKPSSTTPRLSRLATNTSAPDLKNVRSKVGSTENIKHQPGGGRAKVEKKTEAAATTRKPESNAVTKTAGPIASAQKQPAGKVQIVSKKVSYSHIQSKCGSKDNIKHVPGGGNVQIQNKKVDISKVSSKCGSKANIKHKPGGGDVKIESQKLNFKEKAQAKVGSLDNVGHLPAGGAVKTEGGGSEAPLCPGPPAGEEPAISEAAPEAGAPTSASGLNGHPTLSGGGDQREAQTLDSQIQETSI
Chain of UniProt P08069 (P08069 whole entry, looked up): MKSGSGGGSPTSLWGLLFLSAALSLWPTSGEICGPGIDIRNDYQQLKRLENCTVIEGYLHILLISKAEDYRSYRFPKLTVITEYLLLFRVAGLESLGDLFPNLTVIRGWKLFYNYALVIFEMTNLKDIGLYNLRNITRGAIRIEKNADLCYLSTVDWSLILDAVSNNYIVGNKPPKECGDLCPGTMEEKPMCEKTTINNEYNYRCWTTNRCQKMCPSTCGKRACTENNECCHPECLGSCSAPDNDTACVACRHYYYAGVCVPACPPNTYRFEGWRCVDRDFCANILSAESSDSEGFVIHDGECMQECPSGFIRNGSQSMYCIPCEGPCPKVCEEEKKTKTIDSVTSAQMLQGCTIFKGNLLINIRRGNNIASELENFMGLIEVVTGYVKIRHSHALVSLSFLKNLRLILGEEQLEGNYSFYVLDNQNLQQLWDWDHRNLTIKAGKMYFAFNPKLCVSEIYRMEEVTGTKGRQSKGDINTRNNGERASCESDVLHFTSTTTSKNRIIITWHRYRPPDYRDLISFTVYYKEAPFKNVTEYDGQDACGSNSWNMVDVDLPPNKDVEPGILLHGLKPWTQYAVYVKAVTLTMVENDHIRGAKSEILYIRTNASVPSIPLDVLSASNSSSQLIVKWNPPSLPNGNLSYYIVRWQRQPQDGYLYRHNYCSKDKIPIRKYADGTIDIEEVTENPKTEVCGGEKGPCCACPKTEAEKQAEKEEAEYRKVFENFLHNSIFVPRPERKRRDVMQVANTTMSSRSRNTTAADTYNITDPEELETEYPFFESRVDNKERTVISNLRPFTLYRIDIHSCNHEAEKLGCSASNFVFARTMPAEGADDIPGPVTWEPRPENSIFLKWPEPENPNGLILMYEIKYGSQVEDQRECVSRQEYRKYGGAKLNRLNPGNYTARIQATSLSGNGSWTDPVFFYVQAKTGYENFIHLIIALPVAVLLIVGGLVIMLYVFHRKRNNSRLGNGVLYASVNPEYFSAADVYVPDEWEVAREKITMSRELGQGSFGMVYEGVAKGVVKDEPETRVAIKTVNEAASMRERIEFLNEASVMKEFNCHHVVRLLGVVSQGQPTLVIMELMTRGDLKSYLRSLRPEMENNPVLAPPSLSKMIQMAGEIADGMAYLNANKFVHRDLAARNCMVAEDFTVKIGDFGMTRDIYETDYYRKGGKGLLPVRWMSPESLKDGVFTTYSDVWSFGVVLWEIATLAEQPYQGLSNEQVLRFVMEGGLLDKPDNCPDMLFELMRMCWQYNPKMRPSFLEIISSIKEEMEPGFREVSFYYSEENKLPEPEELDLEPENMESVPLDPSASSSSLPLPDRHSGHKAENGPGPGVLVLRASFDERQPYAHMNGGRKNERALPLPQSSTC
Chain of UniProt P26639 (P26639 whole entry): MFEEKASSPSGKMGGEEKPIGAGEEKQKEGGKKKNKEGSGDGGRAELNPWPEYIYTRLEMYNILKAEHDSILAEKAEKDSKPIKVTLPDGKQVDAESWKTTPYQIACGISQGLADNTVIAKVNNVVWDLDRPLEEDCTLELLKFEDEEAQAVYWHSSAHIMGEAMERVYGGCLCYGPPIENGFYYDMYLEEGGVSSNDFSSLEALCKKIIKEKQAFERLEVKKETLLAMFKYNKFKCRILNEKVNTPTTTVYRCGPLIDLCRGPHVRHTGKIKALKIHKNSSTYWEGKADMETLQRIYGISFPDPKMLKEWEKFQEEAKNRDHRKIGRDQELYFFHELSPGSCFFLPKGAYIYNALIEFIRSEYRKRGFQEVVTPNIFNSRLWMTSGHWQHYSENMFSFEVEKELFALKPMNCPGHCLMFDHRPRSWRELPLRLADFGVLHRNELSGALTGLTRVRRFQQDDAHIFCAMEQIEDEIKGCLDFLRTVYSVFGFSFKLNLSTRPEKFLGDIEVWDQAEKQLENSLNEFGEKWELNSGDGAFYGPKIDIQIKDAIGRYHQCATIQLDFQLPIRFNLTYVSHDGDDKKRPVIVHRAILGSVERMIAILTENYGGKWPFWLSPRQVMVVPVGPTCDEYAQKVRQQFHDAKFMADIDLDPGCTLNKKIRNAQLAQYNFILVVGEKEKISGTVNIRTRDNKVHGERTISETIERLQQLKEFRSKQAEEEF
Chain of UniProt P15328 (P15328 whole entry, looked up): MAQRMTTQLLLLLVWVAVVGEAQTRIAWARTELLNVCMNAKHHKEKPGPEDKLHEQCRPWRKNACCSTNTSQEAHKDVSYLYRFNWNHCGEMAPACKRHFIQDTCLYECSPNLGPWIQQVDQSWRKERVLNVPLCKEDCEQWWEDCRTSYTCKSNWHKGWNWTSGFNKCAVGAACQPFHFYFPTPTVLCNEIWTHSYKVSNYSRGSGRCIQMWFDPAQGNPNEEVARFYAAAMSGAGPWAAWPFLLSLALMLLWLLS
Chain of UniProt O95573 (O95573 whole entry): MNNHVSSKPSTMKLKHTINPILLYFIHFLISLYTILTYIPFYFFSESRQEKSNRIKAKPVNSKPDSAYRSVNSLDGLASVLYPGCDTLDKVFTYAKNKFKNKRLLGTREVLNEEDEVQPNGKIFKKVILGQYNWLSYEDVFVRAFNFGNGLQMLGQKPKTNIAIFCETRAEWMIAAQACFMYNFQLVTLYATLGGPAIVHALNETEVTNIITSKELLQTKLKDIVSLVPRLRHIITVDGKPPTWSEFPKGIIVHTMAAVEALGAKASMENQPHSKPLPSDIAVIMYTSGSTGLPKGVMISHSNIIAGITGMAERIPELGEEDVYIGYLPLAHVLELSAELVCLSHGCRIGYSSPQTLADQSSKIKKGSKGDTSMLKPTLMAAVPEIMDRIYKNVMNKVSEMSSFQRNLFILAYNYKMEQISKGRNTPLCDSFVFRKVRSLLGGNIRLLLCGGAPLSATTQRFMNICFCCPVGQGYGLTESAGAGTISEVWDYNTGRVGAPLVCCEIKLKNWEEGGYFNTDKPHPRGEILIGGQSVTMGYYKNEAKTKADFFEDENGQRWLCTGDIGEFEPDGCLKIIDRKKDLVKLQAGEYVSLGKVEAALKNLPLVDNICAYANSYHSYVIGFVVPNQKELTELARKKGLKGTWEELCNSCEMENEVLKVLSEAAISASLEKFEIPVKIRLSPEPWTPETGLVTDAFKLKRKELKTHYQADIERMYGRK
Chain of UniProt Q8N8S7 (Q8N8S7 whole entry): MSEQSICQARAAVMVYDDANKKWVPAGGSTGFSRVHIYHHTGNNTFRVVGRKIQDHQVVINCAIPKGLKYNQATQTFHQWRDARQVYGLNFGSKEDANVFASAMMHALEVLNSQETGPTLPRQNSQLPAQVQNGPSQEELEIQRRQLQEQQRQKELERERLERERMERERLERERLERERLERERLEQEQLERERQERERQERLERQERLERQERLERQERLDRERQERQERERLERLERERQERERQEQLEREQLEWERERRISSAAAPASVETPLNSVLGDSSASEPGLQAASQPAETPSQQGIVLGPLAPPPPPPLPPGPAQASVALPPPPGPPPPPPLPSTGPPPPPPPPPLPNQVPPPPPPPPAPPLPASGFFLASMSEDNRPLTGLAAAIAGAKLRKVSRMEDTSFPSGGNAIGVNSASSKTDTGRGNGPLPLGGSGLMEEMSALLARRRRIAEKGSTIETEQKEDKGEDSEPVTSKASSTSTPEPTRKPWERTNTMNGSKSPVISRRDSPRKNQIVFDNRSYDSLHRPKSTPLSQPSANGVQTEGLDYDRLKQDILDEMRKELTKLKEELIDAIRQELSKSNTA
Chain of UniProt O43633 (O43633 whole entry): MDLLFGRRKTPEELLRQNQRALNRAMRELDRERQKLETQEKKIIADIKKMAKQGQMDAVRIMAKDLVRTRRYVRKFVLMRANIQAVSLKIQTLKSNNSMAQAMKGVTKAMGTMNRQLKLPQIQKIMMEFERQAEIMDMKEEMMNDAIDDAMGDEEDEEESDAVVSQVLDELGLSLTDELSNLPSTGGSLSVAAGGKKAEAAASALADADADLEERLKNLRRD

Target | lysine labeling ratio R10:1
UniProt P62829 (lysine site: K123) | 0.877 (active)
TFPI (lysine site: K68) (UniProt P10646) | 1.41 (active)
TKT (lysine site: K283) (UniProt P29401) | 7.35
ITGA1 (lysine site: K849) (UniProt P56199) | 0.921 (active)
L1CAM (lysine site: K144) (UniProt P32004) | 1.09 (active)
FOLR1 (lysine site: K136) (UniProt P15328) | 7.36
ACTN4 (lysine site: K535) (UniProt O43707) | 1.05 (active)
CACNA2D1 (lysine site: K634) (UniProt P54289) | 3.07
UniProt P60866 (lysine site: K59) | 2.02
UniProt Q8WXI7 (lysine site: K13384) | 7.85
TGFBI (lysine site: K53) (UniProt Q15582) | 1.28 (active)
EEF1G (lysine site: K434) (UniProt P26641) | 3.73
MYH9 (lysine site: K910) (UniProt P35579) | 4.64
RPS3A (lysine site: K249) (UniProt P61247) | 1.8 (active)
THRAP3 (lysine site: K519) (UniProt Q9Y2W1) | 3.8
XRCC5 (lysine site: K36) (UniProt P13010) | 2.42
SERPINH1 (lysine site: K160) (UniProt P50454) | 2.81
UniProt Q15149 (lysine site: K1815) | 3.79
GNAI2 (lysine site: K313) (UniProt P04899) | 1.06 (active)
ACSL3 (lysine site: K397) (UniProt O95573) | 3.08

Target | lysine labeling ratio R10:1
UniProt P08727 (lysine site: K216) | 7.74
XRCC6 (lysine site: K129) (UniProt P12956) | 1.62 (active)
MAP4 (lysine site: K946) (UniProt P27816) | 1.95 (active)
EEF2 (lysine site: K439) (UniProt P13639) | 1.76 (active)
UniProt P26639 (lysine site: K243) | 3.1
IGF1R (lysine site: K665) (UniProt P08069) | 1.28 (active)
ENG (lysine site: K402) (UniProt P17813) | 2.25
SDCBP (lysine site: K109) (UniProt O00560) | 5.45
CHMP2A (lysine site: K64) (UniProt O43633) | 5.72
CD46 (lysine site: K224) (UniProt P15529) | 6.48
UniProt Q9UKX5 (lysine site: K402) | 0.975 (active)
FZD1 (lysine site: K384) (UniProt Q9UP38) | 0.938 (active)
NUMA1 (lysine site: K573) (UniProt Q14980) | 1.46 (active)
HSP90B1 (lysine site: K630) (UniProt P14625) | 2.66
LAMB1 (lysine site: K1492) (UniProt P07942) | 4.06
GPC1 (lysine site: K338) (UniProt P35052) | 7.36
HNRNPA1 (lysine site: K350) (UniProt P09651) | 3.42
PTPRS (lysine site: K379) (UniProt Q13332) | 2.21
FN1 (lysine site: K2027) (UniProt P02751) | 13
ENAH (lysine site: K574) (UniProt Q8N8S7) | 5.16
